This is an account of results in PubChem BioAssay (EPA / NIEHS).

The source made the active and inactive calls. Rule for the calls: active = hit-call score of the fitted dose curve at least 0.9, where 1 is the maximum; inactive = score below 0.9.

Test [1] is described as follows: ATG_M_32_CIS: Attagene CIS-FACTORIAL HepG2 Assay for M32 Transcription Factor (Internal Marker) (AID 2282949).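 Note: background control marker of the multiplexed CIS panel rather than a real target.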 The settings on record: HepG2 Attagene cis-factorial M32 reporter, mRNA; actives raise or lower the signal. In a few lines: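 Following 24 h chemical exposure of HepG2 cells transiently expressing cis-promoter reporter constructs, reporter transcript levels were determined by RT-PCR with fluorescent labelling and capillary electrophoresis, then fitted bidirectionally against DMSO.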

The nature of test [2]: ATG_M_06_CIS: Attagene CIS-FACTORIAL HepG2 Assay for M06 Transcription Factor (Internal Marker) (AID 2282950). The settings on record: HepG2 Attagene CIS-FACTORIAL M06 internal marker reporter; actives raise or lower the signal. The procedure, abridged: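 Cells (HepG2, transiently carrying cis-driven reporter units) receive chemical for 24 h before RNA isolation. Reporter cDNA is PCR-amplified, FAM-labelled by primer extension, HpaI-digested and sized on a capillary analyser.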

Test [3] has as its target Hypoxia-inducible factor 1-alpha (Homo sapiens) (UniProt Q16665). The test is described as follows: ATG_HIF1a_CIS: Attagene CIS-FACTORIAL HepG2 Assay for human Hypoxia Inducible Factor 1 (HIF1A) (AID 2282951). The conditions noted are these: HepG2 Attagene cis-factorial HIF1a reporter transcription; actives raise or lower the signal. The procedure, abridged:
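Fluorescence intensity of capillary-separated, 6-FAM-labelled reporter amplicons gives mRNA induction in HepG2 cells carrying transfected cis-promoter reporter units; cells exposed 24 h, responses fitted up or down from DMSO.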

In test [4] the target is Hepatocyte nuclear factor 6 (Homo sapiens) (UniProt Q9UBC0). Put plainly: ATG_HNF6_CIS: Attagene CIS-FACTORIAL HepG2 Assay for human Hepatocyte Nuclear Factor 6 (HNF6) (AID 2282952). The settings on record: HepG2 Attagene cis-factorial HNF6 reporter transcription; actives raise or lower the signal. The procedure, abridged:
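HepG2 cells transiently transfected with cis-element-driven multiple reporter transcription units, dosed 24 h; reporter mRNA quantified by RT-PCR, FAM primer extension, HpaI digestion and capillary electrophoresis; bidirectional fit versus DMSO baseline.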

Test [5] has as its target Heat shock factor protein 1 (Homo sapiens) (UniProt Q00613). Put plainly: ATG_HSE_CIS: Attagene CIS-FACTORIAL HepG2 Assay for human Heat Shock Transcription Factor 1 (HSE) (AID 2282953). The conditions noted are these: HepG2 HSE cis-reporter, Attagene RNA transcription; actives raise or lower the signal. The procedure, abridged: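 Liver-derived HepG2 cells carry transiently introduced multiple reporter units governed by cis promoters. Reporter RNA measured 24 h post-dose through reverse transcription, PCR amplification, fluorescent labelling and capillary electrophoresis, normalised to DMSO.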

Test [6] is described as follows: ATG_MRE_CIS: Attagene CIS-FACTORIAL HepG2 Assay for human Metal Responsive Element (MRE) (AID 2282954). The settings on record: HepG2 MRE cis-reporter transcription, Attagene multiplex; actives raise or lower the signal. In a few lines:
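HepG2 cells transiently transfected with multiple cis-element reporter units measure endogenous MTF1-driven transcription. After 24 h compound exposure, reporter mRNA is quantified by RT-PCR with 6-FAM labelling, HpaI digestion and capillary electrophoresis; bidirectional fits versus DMSO.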

The nature of test [7]: ATG_PBREM_CIS: Attagene CIS-FACTORIAL HepG2 Assay for human Phenobarbital-responsive Enhancer Module (PBREM) (AID 2282955). The conditions noted are these: HepG2 PBREM cis-reporter, Attagene multiplexed transcription; actives raise or lower the signal. The procedure, abridged: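 Cells were transfected with cis-element reporter units and treated for 24 h, after which RNA was extracted and reporter transcripts measured by RT-PCR and capillary electrophoresis.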

The target in test [8] is Paired box protein Pax-6 (Homo sapiens) (UniProt P26367). Put plainly: ATG_Pax6_CIS: Attagene CIS-FACTORIAL HepG2 Assay for human Paired Box 6 (PAX6) (AID 2282956). The conditions noted are these: HepG2 CIS-FACTORIAL PAX6 reporter transcription, RNA readout; actives raise or lower the signal. In a few lines: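 Multiplexed cis-reporter HepG2 system; 24 h treatment; reporter mRNA read by RT-PCR/CE fluorescence; bidirectional fit vs DMSO.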
Paired box protein Pax-6 (Homo sapiens), sequence (P26367 whole entry, looked up): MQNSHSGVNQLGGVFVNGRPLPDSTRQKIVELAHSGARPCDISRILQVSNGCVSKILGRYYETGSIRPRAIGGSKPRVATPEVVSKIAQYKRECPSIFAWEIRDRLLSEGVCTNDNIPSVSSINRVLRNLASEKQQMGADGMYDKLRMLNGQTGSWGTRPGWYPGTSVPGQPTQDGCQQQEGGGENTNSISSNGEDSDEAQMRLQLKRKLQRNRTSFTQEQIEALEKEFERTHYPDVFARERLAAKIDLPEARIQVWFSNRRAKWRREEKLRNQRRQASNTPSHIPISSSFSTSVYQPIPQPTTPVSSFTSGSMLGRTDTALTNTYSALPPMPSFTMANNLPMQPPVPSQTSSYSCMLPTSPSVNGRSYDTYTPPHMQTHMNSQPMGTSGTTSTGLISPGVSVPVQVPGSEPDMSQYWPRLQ

Test [9] can be described thus: ATG_PXRE_CIS: Attagene CIS-FACTORIAL HepG2 Assay for human Pregnane X Receptor Element (PXRE) (AID 2282957). The settings on record: HepG2 Attagene CIS-FACTORIAL PXRE reporter, mRNA; actives raise or lower the signal. The procedure, abridged: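 HepG2 cells transiently transfected with cis-regulated multiple reporter transcription units; endogenous factor activity measured as reporter mRNA 24 h after dosing. RT-PCR, fluorescent primer extension, HpaI digestion, capillary electrophoresis; bidirectional fit versus DMSO baseline.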

Test [10] in a line: ATG_PPRE_CIS: Attagene CIS-FACTORIAL HepG2 Assay for human Peroxisome Proliferator-activated Response Element (PPRE) (AID 2282958). The conditions noted are these: HepG2 PPRE cis-element reporter, Attagene transcription factor profiling; actives raise or lower the signal. In a few lines: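 In this cell-based multiplex, a PPRE cis element drives a reporter sequence in transiently transfected HepG2 cells. Following 24 h treatment, labeled cDNA amplicons are sized and quantified by capillary electrophoresis, with DMSO defining baseline.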

Test [11] can be described thus: ATG_RORE_CIS: Attagene CIS-FACTORIAL HepG2 Assay for human RAR-related Orphan Receptor Element (RORE) (AID 2282959). The settings on record: HepG2 Attagene cis-factorial RORE reporter, mRNA; actives raise or lower the signal. In a few lines:
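Endogenous factor activity at a cis response element is read as reporter transcript levels in HepG2 cells, 24 h post-dose. Transcripts are quantified by RT-PCR with capillary electrophoresis, and data fitted in both directions against DMSO.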

The nature of test [12]: ATG_Sox_CIS: Attagene CIS-FACTORIAL HepG2 Assay for human SRY-box transcription factor (SOX) (AID 2282960). The conditions noted are these: HepG2 Attagene cis-factorial SOX reporter, mRNA; actives raise or lower the signal. The procedure, abridged:
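Measures mRNA induction of a SOX1-associated reporter in HepG2 after 24 h dosing. Fluorescently labelled RT-PCR fragments are separated by capillary electrophoresis, and gain or loss relative to DMSO control is fitted.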

Test [13] has as its target Transcription factor Sp1 (Homo sapiens) (UniProt P08047). The test is described as follows: ATG_Sp1_CIS: Attagene CIS-FACTORIAL HepG2 Assay for human Specificity Protein 1 (Sp1) (AID 2282961). The settings on record: HepG2 Sp1 cis-reporter transcription, actives raise or lower the signal. In a few lines:
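Cells: HepG2, transiently transfected with cis-regulated multiplexed reporters. Exposure: 24 h. Detection: reporter transcripts amplified, fluorescently labeled, restriction-digested and sized by capillary electrophoresis. Analysis: bidirectional fit relative to DMSO.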

Test [14] in a line: ATG_SREBP_CIS: Attagene CIS-FACTORIAL HepG2 Assay for human Sterol Regulatory Element Binding (SREBP) (AID 2282962). The conditions noted are these: HepG2 Attagene cis-factorial SREBP reporter, mRNA; actives raise or lower the signal. In a few lines:
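mRNA induction of transfected cis-promoter reporters in HepG2 cells, 24 h post-dose. Detection: RT-PCR with 6-FAM-labelled products, HpaI digest, capillary electrophoresis. DMSO served as negative control and baseline.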

For test [15], the target named is Signal transducer and activator of transcription 3 (Homo sapiens) (UniProt P40763). Put plainly: ATG_STAT3_CIS: Attagene CIS-FACTORIAL HepG2 Assay for human Signal Transducer and Activator of Transcription 3 (STAT3) (AID 2282963). The conditions noted are these: HepG2, Attagene cis-factorial STAT3 reporter transcription; actives raise or lower the signal. In a few lines: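 HepG2 cells transiently transfected with cis-element-driven multiple reporter transcription units; after 24 h chemical exposure, reporter mRNA measured by RT-PCR, 6-FAM primer-extension labelling, HpaI digestion and capillary electrophoresis. Bidirectional fitting versus DMSO baseline.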
Signal transducer and activator of transcription 3 (Homo sapiens), sequence (P40763 whole entry, looked up): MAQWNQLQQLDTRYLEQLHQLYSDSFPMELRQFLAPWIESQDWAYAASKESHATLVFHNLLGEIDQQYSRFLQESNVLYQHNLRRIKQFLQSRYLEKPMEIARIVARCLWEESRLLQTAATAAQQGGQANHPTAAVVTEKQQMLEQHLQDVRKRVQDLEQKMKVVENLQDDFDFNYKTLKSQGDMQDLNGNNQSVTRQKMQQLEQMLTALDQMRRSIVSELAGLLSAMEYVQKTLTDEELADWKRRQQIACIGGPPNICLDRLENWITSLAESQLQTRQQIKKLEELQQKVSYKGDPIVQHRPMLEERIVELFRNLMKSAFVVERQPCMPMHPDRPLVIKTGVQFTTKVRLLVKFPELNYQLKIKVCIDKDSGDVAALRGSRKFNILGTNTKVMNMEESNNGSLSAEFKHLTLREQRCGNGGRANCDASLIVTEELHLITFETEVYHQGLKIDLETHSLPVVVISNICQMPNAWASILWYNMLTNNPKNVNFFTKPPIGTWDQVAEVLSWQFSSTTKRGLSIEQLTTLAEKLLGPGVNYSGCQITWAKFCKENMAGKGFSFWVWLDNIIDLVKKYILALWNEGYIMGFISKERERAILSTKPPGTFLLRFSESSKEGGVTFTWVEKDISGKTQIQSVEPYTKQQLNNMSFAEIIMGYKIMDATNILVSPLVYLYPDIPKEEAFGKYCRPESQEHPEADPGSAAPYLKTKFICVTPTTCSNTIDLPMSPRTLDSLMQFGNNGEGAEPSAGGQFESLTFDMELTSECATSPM

Test [16] in a line: ATG_TA_CIS: Attagene CIS-FACTORIAL HepG2 Assay for human TA Basal Promoter (AID 2282964). The settings on record: HepG2 Attagene CIS-factorial TA basal promoter reporter; actives raise or lower the signal. The procedure, abridged: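 Background internal-marker endpoint from a 52-component HepG2 cis-reporter panel. Cells treated 24 h; reporter transcripts quantified via RT-PCR and CE fluorescence against DMSO baseline.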

A short description of test [17]: ATG_TCF_b_cat_CIS: Attagene CIS-FACTORIAL HepG2 Assay for human T-Cell-Factor with beta-catenin (TCF/b-cat) (AID 2282965). The settings on record: HepG2 TCF/beta-catenin cis-reporter transcription, actives raise or lower the signal. In a few lines: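 HepG2 cells transiently transfected with multiple cis-promoter-regulated reporter transcription units, so endogenous transcription factor activity is measured. Reporter mRNA read 24 hours after dosing by RT-PCR, fluorescent labelling and capillary electrophoresis; bidirectional fitting against DMSO.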

A short description of test [18]: ATG_TAL_CIS: Attagene CIS-FACTORIAL HepG2 Assay for human TAL Basal Promoter (AID 2282966).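 Note: background control endpoint measuring basal TAL promoter reporter mRNA not a specific factor.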 The settings on record: HepG2 Attagene cis-factorial TAL promoter reporter; actives raise or lower the signal. In a few lines: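 HepG2 cells were transiently transfected with promoter-driven multiplexed reporter units and dosed for 24 h. Reporter mRNA was measured by RT-PCR with capillary electrophoresis fluorescence; bidirectional fits used DMSO as baseline, serving as a background control.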

Test [19] is described as follows: ATG_VDRE_CIS: Attagene CIS-FACTORIAL HepG2 Assay for human Vitamin D Receptor Element (VDRE) (AID 2282968). The conditions noted are these: HepG2 VDRE cis-reporter transcription, actives raise or lower the signal. In a few lines:
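HepG2 cells transiently transfected with cis-element reporter units, dosed 24 h; reporter mRNA measured by RT-PCR, 6-FAM labeling, HpaI digestion and capillary electrophoresis. Activity fitted bidirectionally against DMSO baseline.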

Test [20] is described as follows: ATG_TGFb_CIS: Attagene CIS-FACTORIAL HepG2 Assay for human Transforming Growth Factor (TGF) (AID 2282967). The settings on record: HepG2 Attagene CIS TGFb reporter, mRNA transcription; actives raise or lower the signal. The procedure, abridged: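 Liver HepG2 line, cis-factorial reporter panel, 24 h dosing. Quantitation: RT-PCR products labeled with 6-FAM, cut with HpaI, resolved by capillary electrophoresis; DMSO-referenced bidirectional analysis.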

Heat shock factor protein 1 (Homo sapiens), sequence (Q00613 whole entry, looked up): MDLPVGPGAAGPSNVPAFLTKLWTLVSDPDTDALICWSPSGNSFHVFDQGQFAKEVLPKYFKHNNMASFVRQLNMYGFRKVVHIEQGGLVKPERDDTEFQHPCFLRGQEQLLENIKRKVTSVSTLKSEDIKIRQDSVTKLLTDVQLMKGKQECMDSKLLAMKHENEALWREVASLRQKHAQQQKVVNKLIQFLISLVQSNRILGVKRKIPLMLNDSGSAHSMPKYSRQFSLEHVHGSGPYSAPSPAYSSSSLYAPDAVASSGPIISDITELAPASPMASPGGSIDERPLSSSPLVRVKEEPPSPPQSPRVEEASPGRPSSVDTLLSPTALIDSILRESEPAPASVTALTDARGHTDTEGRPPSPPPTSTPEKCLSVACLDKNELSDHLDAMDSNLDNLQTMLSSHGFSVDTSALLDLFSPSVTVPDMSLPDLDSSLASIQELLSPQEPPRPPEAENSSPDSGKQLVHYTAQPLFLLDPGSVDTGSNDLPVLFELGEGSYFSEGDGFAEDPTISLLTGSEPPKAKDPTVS
Hepatocyte nuclear factor 6 (Homo sapiens), sequence (Q9UBC0 whole entry, looked up): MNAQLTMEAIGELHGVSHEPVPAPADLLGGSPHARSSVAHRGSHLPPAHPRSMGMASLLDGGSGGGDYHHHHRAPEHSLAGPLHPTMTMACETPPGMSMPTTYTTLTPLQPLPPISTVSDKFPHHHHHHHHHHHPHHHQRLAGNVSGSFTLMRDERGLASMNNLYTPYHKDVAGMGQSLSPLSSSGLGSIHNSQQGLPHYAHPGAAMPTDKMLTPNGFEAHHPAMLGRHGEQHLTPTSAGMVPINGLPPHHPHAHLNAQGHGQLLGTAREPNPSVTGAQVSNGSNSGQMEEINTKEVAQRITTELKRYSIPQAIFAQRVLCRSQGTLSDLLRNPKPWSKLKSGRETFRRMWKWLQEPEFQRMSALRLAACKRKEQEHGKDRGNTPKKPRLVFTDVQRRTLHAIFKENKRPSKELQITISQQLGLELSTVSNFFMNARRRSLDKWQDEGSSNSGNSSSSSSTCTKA
Transcription factor Sp1 (Homo sapiens), sequence (P08047 whole entry, looked up): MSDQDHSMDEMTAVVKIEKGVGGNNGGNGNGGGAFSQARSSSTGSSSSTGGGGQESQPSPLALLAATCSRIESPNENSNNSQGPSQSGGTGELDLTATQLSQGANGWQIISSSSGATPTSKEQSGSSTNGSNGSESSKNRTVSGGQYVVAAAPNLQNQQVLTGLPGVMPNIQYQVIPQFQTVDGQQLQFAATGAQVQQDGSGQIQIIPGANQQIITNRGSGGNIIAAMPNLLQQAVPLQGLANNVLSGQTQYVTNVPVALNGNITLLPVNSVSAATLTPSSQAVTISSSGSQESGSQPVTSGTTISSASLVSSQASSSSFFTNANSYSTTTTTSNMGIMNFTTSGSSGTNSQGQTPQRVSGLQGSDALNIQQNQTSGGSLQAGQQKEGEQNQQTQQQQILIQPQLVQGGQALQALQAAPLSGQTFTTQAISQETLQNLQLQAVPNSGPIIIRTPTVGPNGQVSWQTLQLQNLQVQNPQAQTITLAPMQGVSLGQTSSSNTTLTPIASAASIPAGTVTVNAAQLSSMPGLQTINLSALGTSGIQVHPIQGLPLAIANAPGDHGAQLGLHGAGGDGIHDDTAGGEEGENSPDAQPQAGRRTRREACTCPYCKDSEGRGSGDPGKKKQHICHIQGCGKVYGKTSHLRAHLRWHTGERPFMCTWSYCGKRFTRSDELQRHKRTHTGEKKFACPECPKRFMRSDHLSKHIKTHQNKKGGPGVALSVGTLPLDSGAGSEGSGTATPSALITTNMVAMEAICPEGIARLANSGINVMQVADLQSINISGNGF
Hypoxia-inducible factor 1-alpha (Homo sapiens), sequence (Q16665 whole entry, looked up): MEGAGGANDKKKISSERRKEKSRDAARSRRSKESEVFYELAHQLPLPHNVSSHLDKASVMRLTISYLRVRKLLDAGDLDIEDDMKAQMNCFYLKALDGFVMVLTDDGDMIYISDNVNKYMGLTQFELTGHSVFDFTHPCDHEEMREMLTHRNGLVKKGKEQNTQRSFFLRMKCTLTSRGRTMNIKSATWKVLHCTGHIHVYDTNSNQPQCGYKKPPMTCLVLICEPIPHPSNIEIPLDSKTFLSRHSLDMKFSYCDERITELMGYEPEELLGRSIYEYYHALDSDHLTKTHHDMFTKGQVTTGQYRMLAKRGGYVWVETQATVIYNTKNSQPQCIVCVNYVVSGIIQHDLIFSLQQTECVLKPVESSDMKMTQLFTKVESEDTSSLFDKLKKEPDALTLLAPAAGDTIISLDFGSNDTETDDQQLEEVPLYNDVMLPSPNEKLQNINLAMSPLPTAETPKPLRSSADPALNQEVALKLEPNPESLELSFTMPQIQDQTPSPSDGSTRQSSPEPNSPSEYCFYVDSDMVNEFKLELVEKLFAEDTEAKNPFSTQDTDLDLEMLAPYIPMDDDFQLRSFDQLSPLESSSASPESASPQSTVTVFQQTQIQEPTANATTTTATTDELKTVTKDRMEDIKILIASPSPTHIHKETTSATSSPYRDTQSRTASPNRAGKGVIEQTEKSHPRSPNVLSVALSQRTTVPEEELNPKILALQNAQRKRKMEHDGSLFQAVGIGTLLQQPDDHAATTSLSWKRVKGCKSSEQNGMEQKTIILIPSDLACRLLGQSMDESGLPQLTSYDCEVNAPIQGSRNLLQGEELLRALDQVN

For the compound `OC(Cc1ccccc1Cl)(Cn1[nH]cnc1=S)C1(Cl)CC1` (centres undefined), the result in test [1], in test [2], in test [3], in test [4], in test [8] and in [10] was inactive. The compound was called inactive in [11], in test [13], in [14], in test [15], in test [16] and in test [17]. Further, the compound was called inactive in test [18]. Also, the concentration at half-maximal activity (AC50) in test [5] was 140 µM (active); in test [6] it was 77.6 µM (active); in [7] it was 21.7 µM (active); in test [9], 4.27 µM (active); in test [12], 145 µM (active); in [19], 18 µM (active).

Regarding `CC(=Cc1ccccc1)[N+](=O)[O-]`, the result in test [1], in [2], in test [3], in test [4], in [6] and in test [10] was inactive. Besides, the result in test [11], in [12], in test [13], in test [14], in test [15] and in test [16] was inactive. Also, the compound was called inactive in test [17], in test [18], in test [20] and in test [19]. The AC50 was 4.41 µM (active) in [5], 13.7 µM (active) in [7], 11.1 µM (active) in test [8] and 4.02 µM (active) in test [9].

As to `C[CH2][Hg][S]c1ccccc1C(=O)O`, the compound was called inactive in test [1], in test [2], in test [3], in test [5], in test [7] and in test [15]. In addition, the call in test [16] and in test [20] was inactive. The AC50 in test [4] is 4.19 µM (active); in [6], 3.71 µM (active); in test [8] it was 4.42 µM (active); in [9], 5.8 µM (active); in test [10], 0.814 µM (active); in test [11] it was 2.97 µM (active). The AC50 is 2.56 µM (active) in test [12]; 1.51 µM (active) in test [13]; 2.66 µM (active) in test [14]; 6.54 µM (active) in test [17]; 1.87 µM (active) in test [18]; 3 µM (active) in test [19].

A word on the AC50: it is the concentration giving half of the maximal activity seen.
